{
  "source": "the supplement of paper PMC7858590",
  "note": "Where “and” joins values, the source holds several entries; their conditions need not be identical. Equal entries are not always repeated. ± gives the standard deviation of the averaged measurements. Over roughly 3,800 compounds, “cell shape (eccentricity) Z-score vs DMSO control” has its median near 1.1; the lowest 2% begin near -4.7. The entries come from a sample that favours the lowest values as a whole.",
  "data": [
    {"test_system": "human monocyte-derived macrophages (M0)", "assay": "cell shape (eccentricity) Z-score vs DMSO control; higher = more elongated, M2-like morphology", "conditions": "20 µM; 24 h; macrophage state: M0 (M-CSF)", "method": "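Primary human monocyte-derived macrophages (M-CSF differentiated, pooled from 4 donors, 5000 cells/well in 384-well plates) were treated with each compound at 20 uM for 24 h, then fixed and stained with phalloidin/DAPI and imaged on an Opera Phenix (6 fields, about 1000 cells/well). Cell eccentricity was measured with CellProfiler, and a Z-score (t-test) was computed against 4 DMSO control wells in the same row. Negative values mean round (M1-like) cells and positive values mean elongated (M2-like) cells; the paper's hit cutoffs are Z <= -4 (M1) and Z >= 6 (M2). Scale: negative = round, M1-like.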", "values": [
      {"smiles": "COC(=O)Nc1nc2cc(Sc3ccccc3)ccc2[nH]1", "cell shape (Z-score)": "-2.59 ± 3.9"},
      {"smiles": "CC[N+](C)(CC)CC(=O)Nc1c(C)cccc1C", "cell shape (Z-score)": -0.632},
      {"smiles": "CC(=O)O[C@@H]1[C@@H](O)[C@H](C)O[C@@H](O[C@H]2[C@@H]3C=CO[C@@H](O[C@@H]4O[C@H](CO)[C@@H](O)[C@H](O)[C@H]4O)[C@@H]3[C@@]3(CO)O[C@@H]23)[C@@H]1OC(=O)/C=C/c1ccc(O)cc1", "cell shape (Z-score)": "-0.936 ± 2.8"},
      {"smiles": "C/C(=C\\Cc1c(O[C@@H]2O[C@H](CO)[C@@H](O)[C@H](O)[C@H]2O)ccc2ccc(=O)oc12)CO", "cell shape (Z-score)": "0.962 ± 0.97"},
      {"smiles": "O=C(O)c1cccnc1Nc1cccc(C(F)(F)F)c1", "cell shape (Z-score)": 2.97},
      {"smiles": "O=C(O)Cc1nn(Cc2ccc(Br)cc2F)c(=O)c2ccccc12", "cell shape (Z-score)": -4.79},
      {"smiles": "COc1ccc(NC(=O)c2ccc(-c3ccc(-c4noc(C)n4)cc3C)cc2)cc1N1CCN(C)CC1", "cell shape (Z-score)": -0.626},
      {"smiles": "N#Cc1nc2c(nc1C#N)-c1ccc(Cl)cc1C2=O", "cell shape (Z-score)": 2.23},
      {"smiles": "C/C(=C\\CC[C@@H](C)[C@H]1CC[C@@]2(C)C3CC[C@H]4C(C)(C)[C@@H](OC5OC(CO)C(OC6OC(CO)C(O)C(O)C6O)C(O)C5O)CC[C@@]45C[C@@]35CC(O)[C@]12C)C(=O)O", "note": "(some centres undefined)", "cell shape (Z-score)": 0.155},
      {"smiles": "O=C(NOCC(O)CO)c1cc(Br)c(F)c(F)c1Nc1ccc(I)cc1F", "note": "(centres undefined)", "cell shape (Z-score)": -0.375},
      {"smiles": "CC(=O)N[C@H]1[C@H](O[C@H]2CC[C@@]3(C)C(CC[C@]4(C)C3CC=C3[C@@H]5CC(C)(C)CC[C@]5(C(=O)OC5OCC(O)C(O)C5O)C(O)C[C@]34C)C2(C)C)O[C@H](COC2OCC(O)C(OC3OCC(O)C(O)C3O)C2O)[C@@H](O[C@@H]2O[C@@H](C)[C@H](O)[C@@H](O)[C@H]2O[C@@H]2O[C@@H](C)[C@H](O)[C@@H](O)[C@H]2O)[C@@H]1O", "note": "(some centres undefined)", "cell shape (Z-score)": "-2.27 ± 4.4"},
      {"smiles": "NC(COCc1ccccc1)C(=O)O", "note": "(centres undefined)", "cell shape (Z-score)": 1.15},
      {"smiles": "COc1cc(O)c2c(c1)C(=O)c1cc(C)cc(O)c1C2=O", "cell shape (Z-score)": 2.65},
      {"smiles": "CC(=O)O[C@H]1[C@H](Oc2ccccc2COC(=O)C2(O)C=CCCC2=O)O[C@H](CO)[C@@H](O)[C@@H]1O", "note": "(some centres undefined)", "cell shape (Z-score)": 1.32},
      {"smiles": "C=C1C(=O)O[C@@H]2[C@H]3C(CO)=CC(=O)C3=C(C)C[C@H](OC(=O)Cc3ccc(O)cc3)[C@@H]12", "cell shape (Z-score)": -6.23},
      {"smiles": "C[C@H](NC(=O)/C(C#N)=C/c1ccc(O)c(O)c1)c1ccccc1", "cell shape (Z-score)": -2.26},
      {"smiles": "C[C@H](CCC(=O)NCC(=O)O)[C@H]1CCC2C3C(C[C@H](O)[C@@]21C)[C@@]1(C)CC[C@@H](O)CC1C[C@H]3O", "note": "(some centres undefined)", "cell shape (Z-score)": 1.5},
      {"smiles": "Cc1[nH]c2ccccc2c1CCNCc1ccc(/C=C/C(=O)NO)cc1", "cell shape (Z-score)": "4.88 and 5.32"},
      {"smiles": "CO[C@@H]1CC(OC2CCC3(C)C(CCC45CCC(C6=CC(=O)OC6)C(C)(CCC43)C5=O)C2)O[C@H](C)[C@@H]1O[C@@H]1O[C@H](CO[C@@H]2O[C@H](CO)[C@@H](O)[C@H](O)[C@H]2O)[C@@H](O)[C@H](O)[C@H]1O", "note": "(some centres undefined)", "cell shape (Z-score)": 1.71},
      {"smiles": "CCCn1c(=O)c(C)cn2nc(N)nc12", "cell shape (Z-score)": 3.53},
      {"smiles": "COc1ccc(-c2oc3c(CC=C(C)C)c(O[C@@H]4O[C@H](CO)[C@@H](O)[C@H](O)[C@H]4O)cc(O)c3c(=O)c2O[C@@H]2O[C@@H](C)[C@H](O)[C@@H](O)[C@H]2O)cc1", "cell shape (Z-score)": -2.65},
      {"smiles": "COC(=O)[C@@H]1[C@H]2C[C@H]3c4[nH]c5ccccc5c4CCN3C[C@@H]2CC[C@@H]1O", "cell shape (Z-score)": -0.402},
      {"smiles": "COc1c(OC)c(O)c2c(=O)c(O)c(-c3ccccc3)oc2c1OC", "cell shape (Z-score)": 4.23},
      {"smiles": "COc1cc2c(c(OC)c1OC)-c1cc3c(cc1C[C@H]1C(=O)OC[C@@H]1C2)OCO3", "cell shape (Z-score)": 0.816},
      {"smiles": "CCOc1cc(/C=C(/C#N)C(N)=O)cc(CSc2ccccc2)c1O", "cell shape (Z-score)": 2.62},
      {"smiles": "Cc1cc(C(C)(C)CC(C)(C)C)ccc1OCCOCC[N+](C)(C)Cc1ccccc1", "cell shape (Z-score)": -4.7},
      {"smiles": "CCN1CCN(c2cc3c(cc2F)c(=O)c(C(=O)O)cn3C2CC2)CC1", "cell shape (Z-score)": -0.0252},
      {"smiles": "CC1OC(O[C@H]2[C@@H](O)C[C@@]3(C)C(CC[C@]4(C)C3CC=C3[C@@H]5CC(C)(C)CC[C@]5(C(=O)OC5OC(C)C(OC6OCC(OC7OCC(O)C(OC8OCC(O)C(O)C8O)C7O)C(O)C6O)C(O)C5O)CC[C@]34C)[C@]2(C)CO)C(O)C(OC2OC(CO)C(O)C(O)C2O)C1O", "note": "(some centres undefined)", "cell shape (Z-score)": 0.13},
      {"smiles": "O=C(/C=C/c1ccccc1)CC(=O)/C=C/c1ccccc1", "cell shape (Z-score)": -8.63},
      {"smiles": "CC(=O)O[C@@H]1CC2C(C)(C)C(=O)CC[C@]2(C)C2CC[C@@]3(C)[C@H](c4ccoc4)OC(=O)C4OC43[C@@]21C", "note": "(some centres undefined)", "cell shape (Z-score)": -5.48},
      {"smiles": "Cc1cccc(-c2[nH]c(C(C)(C)C)nc2-c2ccc3nccnc3c2)n1", "cell shape (Z-score)": 4.84},
      {"smiles": "Cc1cc(O)c2c(c1)C(=O)c1cccc(O)c1C2=O", "cell shape (Z-score)": 3.93},
      {"smiles": "NC(=O)c1ccc(-c2nc(-c3ccc4c(c3)OCCO4)c(-c3ccccn3)[nH]2)cc1", "cell shape (Z-score)": 4.12},
      {"smiles": "COc1cc(/C=C/c2cc(O)cc(O[C@@H]3O[C@H](CO)[C@@H](O)[C@H](O)[C@H]3O)c2)ccc1O[C@@H]1O[C@H](CO)[C@@H](O)[C@H](O)[C@H]1O", "cell shape (Z-score)": 2.22},
      {"smiles": "COc1cc2nc(N3CCCN(C)CC3)nc(NC3CCN(Cc4ccccc4)CC3)c2cc1OC", "cell shape (Z-score)": 3.25},
      {"smiles": "CC1(C)CC[C@]2(C(=O)O[C@@H]3O[C@H](CO)[C@@H](O)[C@H](O)[C@H]3O)CC[C@]3(C)C(=CCC4[C@@]5(C)C[C@@H](O)[C@H](O)[C@](C)(CO)C5CC[C@]43C)C2[C@@H]1O", "note": "(some centres undefined)", "cell shape (Z-score)": 1.6},
      {"smiles": "C=C1CC[C@@H]2[C@](C)(CO)[C@H](O)CC[C@@]2(C)[C@@H]1CC(O)C1=CCOC1=O", "note": "(some centres undefined)", "cell shape (Z-score)": "-2.2 ± 3.4"},
      {"smiles": "COCCCOc1ccnc(CS(=O)c2nc3ccccc3[nH]2)c1C", "note": "(centres undefined)", "cell shape (Z-score)": -6.29},
      {"smiles": "Cc1cc2nc3c(=O)[nH]c(=O)nc-3n(C[C@@H](O)[C@@H](O)[C@@H](O)CO)c2cc1C", "cell shape (Z-score)": 0.422},
      {"smiles": "C=C(C(=O)O[C@H]1CC=C(C)C[C@H](O)[C@H]2[C@H](C)C(=O)O[C@@H]2/C=C/1C)[C@@H]1CCC(=C)[C@@H]2C[C@H](O[C@@H]3O[C@H](CO[C@H]4OC[C@](O)(CO)[C@H]4O)[C@@H](O)[C@H](O)[C@H]3O)C(=C)[C@@H]2C1", "cell shape (Z-score)": -4.65},
      {"smiles": "Cc1c(-c2ccnc(Nc3ccc(N4CCNCC4)cc3)n2)sc(=O)n1C", "cell shape (Z-score)": 9.91},
      {"smiles": "O=C(Nc1ccc([N+](=O)[O-])cc1O)Nc1ccccc1Br", "cell shape (Z-score)": "-4.95 ± 7.5"},
      {"smiles": "CCCOc1ccc2[nH]c(NC(=O)OC)nc2c1", "cell shape (Z-score)": -1.59},
      {"smiles": "NCCCCCc1cnc[nH]1", "cell shape (Z-score)": -0.662},
      {"smiles": "CN[C@H]1CC[C@@H](c2ccc(Cl)c(Cl)c2)c2ccccc21", "cell shape (Z-score)": -5.32},
      {"smiles": "Cc1oc(=O)oc1CN1CCN(c2cc3c(cc2F)c(=O)c(C(=O)O)c2n3C(C)S2)CC1", "note": "(centres undefined)", "cell shape (Z-score)": -5.14},
      {"smiles": "COC(CCc1ccc(O)c(O)c1)CC(=O)CCc1ccc(O)c(O)c1", "note": "(centres undefined)", "cell shape (Z-score)": 1.18},
      {"smiles": "OC1(c2ccc(Cl)c(C(F)(F)F)c2)CCN(CCCC(c2ccc(F)cc2)c2ccc(F)cc2)CC1", "cell shape (Z-score)": -6.96},
      {"smiles": "O=C(O)c1ccc(NCc2nc3cc4ccccc4cc3[nH]2)cc1", "cell shape (Z-score)": 1.43},
      {"smiles": "CC(C)(C)CC(C)(C)c1ccc(O)c(-n2nc3ccccc3n2)c1", "cell shape (Z-score)": -0.381},
      {"smiles": "COC1=CC(=O)O[C@@H](/C=C/c2ccccc2)[C@@H]1O", "cell shape (Z-score)": -1.25},
      {"smiles": "COc1nc(N)nc2c1ncn2[C@@H]1O[C@H](CO)[C@@H](O)[C@@H]1O", "cell shape (Z-score)": "0.62 ± 1.5"},
      {"smiles": "Nc1ccccc1NC(=O)c1ccc(CNc2nccc(-c3cccnc3)n2)cc1", "cell shape (Z-score)": -11.8},
      {"smiles": "COc1cc2c(c(OC)c1OC)CCc1cc(O)c(O)cc1-2", "cell shape (Z-score)": -0.208},
      {"smiles": "CCC1(c2ncc[nH]2)Cc2ccccc2O1", "note": "(centres undefined)", "cell shape (Z-score)": 1.92},
      {"smiles": "O=C(/C=C/c1ccccc1)CC(O)CCc1ccccc1", "note": "(centres undefined)", "cell shape (Z-score)": -0.2},
      {"smiles": "COc1ccc2c(C)cc(=O)oc2c1", "cell shape (Z-score)": 4.64},
      {"smiles": "CC1(C)CCC(CN2CCN(c3ccc(C(=O)NS(=O)(=O)c4ccc(NCC5CCOCC5)c([N+](=O)[O-])c4)c(Oc4cnc5[nH]ccc5c4)c3)CC2)=C(c2ccc(Cl)cc2)C1", "cell shape (Z-score)": 6.74},
      {"smiles": "CN(C)CCCN1c2ccccc2CCc2ccc(Cl)cc21", "cell shape (Z-score)": 1.86}
    ]}
  ]
}
